# Reference: PubChem BioAssay AID589 (National Center for Advancing Translational Sciences (NCATS), 2007)
# The whole screen tested about 59,000 compounds, of which about 6,200 (11%) were called active. About 9% were inconclusive and are not listed. Cut-off read from the data, not from the text of the source: active = max dye-equivalent concentration above about 10 nM; inconclusive = mostly about 1.1 nM to 9.6 nM; inactive = weaker than that. The sample as a whole holds a higher share of actives than the screen did.
# Assay: qHTS Assay for Spectroscopic Profiling in 4-MU Spectral Region
# Details: compound autofluorescence, 340/450 nm, 4-MU equivalents; active compounds read high
# How it was run: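 Intrinsic fluorescence at 340/450 nm (ex/em) was read after 15 min at room temperature in pH 8.0, 100 mM Tris. Each compound concentration expressed as 4-MU-equivalent concentration from a six-point 4-MU standard series on each plate.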
row,Compound,max dye-equivalent concentration
1,CC(C)(C)c1cc(CN2CCN(CCC#N)CC2)cc(C(C)(C)C)c1O,inactive
2,CCOc1cccc(NC(=O)C2CCCN(S(=O)(=O)c3ccc(OC)cc3)C2)c1 (stereo unspecified),inactive
3,O=C(NCCc1ccc2c(c1)OCCO2)c1cc2ccccc2o1,inactive
4,Cn1c(CCN2CCCCCC2)nc2cc(NC(=O)Nc3ccccc3)ccc21,inactive
5,CS(=O)(=O)N1CCCC(C(=O)N2CCOCC2)C1 (stereo unspecified),inactive
6,CCCC(=O)Nc1cccc(-c2cn3ccsc3n2)c1,inactive
7,CCc1c(C)sc(NC(=O)c2ccc(Br)o2)c1C(=O)OC,96 nM (active)
8,Cc1ccc(S(=O)(=O)N2CCC(C(=O)N[C@@H](C)C(=O)NCc3ccccc3)CC2)cc1,inactive
9,CCCOP(=O)(c1ccc(N(C)C)cc1)C(O)c1cc(OC)c(OC)c(OC)c1 (stereo unspecified),inactive
10,CCOC(=O)c1ccc(N2C(=O)CC(Sc3nc(O)c(CC)c(=O)[nH]3)C2=O)cc1 (stereo unspecified),inactive
11,Cc1nc(-c2ccc(NC(=O)c3cccs3)cc2)cs1,220 nM (active)
12,O=C(Nc1ccc(S(=O)(=O)N2CCCC2)cc1Cl)C1=COCCO1,inactive
13,O=C(c1cnccn1)N1CCC2(CCCN(Cc3ccccc3)C2)CC1,inactive
14,COCCN(C(=O)CCC(=O)Nc1ccccn1)C(C(=O)NCCC(C)C)c1ccc(OC)cc1 (stereo unspecified),inactive
15,COc1ccc(C2CC(c3ccc(C)cc3)Nc3nc(N)nn32)cc1 (stereo unspecified),2500 nM (active)
16,COc1ccc2[nH]cc(CCNc3cc(-c4ccccc4CN(C)C)ncn3)c2c1,inactive
17,C(=C\c1ccccc1)/CSc1nnc(-c2cccnc2)n1Cc1ccco1,inactive
18,Cc1noc(C)c1C(=O)Nc1ccccn1,inactive
19,Cc1cc(Cl)ccc1OCC(=O)Oc1c(Cl)c(Cl)c(Cl)c(Cl)c1Cl,inactive
20,COc1cccc(N2CC(C(=O)Nc3c(C)cccc3C)CC2=O)c1 (stereo unspecified),20 nM (active)
21,O=C(Cn1c(=O)n(Cc2ccco2)c(=O)c2ccccc21)NCC1CCCO1 (stereo unspecified),inactive
22,CCN(CC)S(=O)(=O)c1ccc2nc(COC(=O)c3n[nH]c4ccccc34)[nH]c2c1,inactive

row,Compound,max dye-equivalent concentration
1,CCOc1ccc(Nc2oc(Cc3ccccc3)nc2C#N)cc1,inactive
2,CC(C)c1ccc(N2CC(C(=O)Nc3nccs3)CC2=O)cc1 (stereo unspecified),inactive
3,COc1ccc2[nH]c(=O)c(-c3noc(-c4ccc(F)cc4)n3)cc2c1,12 nM (active)
4,COCCn1c(=O)[nH]c2cc(C(=O)NCc3cccnc3)ccc2c1=O,41 nM (active)
5,CCCS(=O)(=O)N1CCN(C(=O)c2cccs2)CC1,inactive
6,CCN(CC)c1ccc(C(=O)OCC(=O)c2ccco2)cc1,inactive
7,COC(=O)c1cccc(NC(=O)CN2CCC(NC(=O)c3cc(OC)c(OC)c(OC)c3)CC2)c1,inactive
8,O/N=C(\c1ccc2c(c1)OCCO2)C1CCCCC1,inactive
9,CCc1cc(=O)oc2cc(C)cc(OC(C)C(=O)O)c12 (stereo unspecified),82 nM (active)
10,Cc1cc(C)n(-c2nc(SCC(=O)N3CCCC3)c3c4c(sc3n2)CCCC4)n1,inactive
11,CCn1ccnc1C[C@@H]1COc2ccccc2O1,inactive
12,COc1ncnc2c1N=C1CC(C)(C)CC(N)=C1S2,inactive
13,Cc1ccc(Cn2c(C)nc3c(c2=O)c2nc4ccccc4nc2n3Cc2ccco2)cc1,760 nM (active)
14,CCOC(=O)N1CCN(CC(=O)c2c(C)[nH]c3ccccc23)CC1,inactive
15,O=c1c(-c2cc(F)cc(F)c2)nc2cnc(Oc3ccccc3)nc2n1C[C@H]1CCCO1,12 nM (active)
16,Cc1nc2ccccc2c2oc(C(=O)NCC3CCCO3)cc12 (stereo unspecified),12 nM (active)
17,COCCCNC(=O)c1ccc(CNS(=O)(=O)c2ccc(NC(C)=O)cc2)cc1,inactive
18,CC(=O)N1CCC(C(=O)Nc2nc(-c3ccccc3)ns2)CC1,1800 nM (active)
19,CCCNS(=O)(=O)c1ccc2c(c1)CCCN2C(C)=O,inactive
20,CC1(C)Oc2ccc(C(=O)N3CCOCC3)cc2N(CC(=O)Nc2ccccc2)C1=O,inactive
21,O=C(CCC(=O)c1cccs1)NCc1ccccc1,inactive
22,COc1ccc(OC)c(C(c2nnnn2C(C)(C)C)N2CCc3ccccc3C2)c1 (stereo unspecified),inactive

row,Compound,max dye-equivalent concentration
1,COc1cccc(NC(=O)C2CCCN2C(=O)OCc2ccccc2)c1 (stereo unspecified),inactive
2,Cc1ccccc1NC(=O)c1ccccc1,inactive
3,O=C1c2ccccc2C(=O)N1c1ccccc1S(=O)C(F)(F)F (stereo unspecified),inactive
4,Cc1ccc(C)c(N(CC(=O)NCc2ccco2)C(=O)CCC(=O)Nc2ccccn2)c1,inactive
5,CCn1c(=N)n(CC(=O)c2cccc(OC)c2)c2ccccc21,inactive
6,O=C(NCc1cccs1)C1CCN(S(=O)(=O)c2ccc3c(c2)OCCO3)CC1,inactive
7,O=C(Cn1[nH]c(=O)c2ccccc2c1=O)Nc1cccc(-c2nnc3n2CCCCC3)c1,inactive
8,O=C(c1cccs1)N1CCC(c2nc3ccccc3s2)CC1,inactive
9,CCn1c(NCCc2ccc(OC)c(OC)c2)nc2c1c(=O)n(C)c(=O)n2C,inactive
10,Cc1cccc(-c2noc(-c3ccc(F)cc3)n2)c1,inactive
11,COc1c(C)cccc1C(=O)Nc1cc(Cl)ccc1N1CCOCC1,inactive
12,O=c1[nH]c(=O)n(Cc2ccco2)c2c1C(C(F)(F)F)(C(F)(F)F)N=C(c1ccco1)N2,18 nM (active)
13,COc1ccc2c(c1)CCc1c(C(=O)Nc3c(C)n(C)n(-c4ccccc4)c3=O)noc1-2,inactive
14,Cc1ccc(S(=O)(=O)N2CCN(C(=O)CCC(=O)NC3CCCc4ccccc43)CC2)cc1 (stereo unspecified),inactive
15,O=C(c1cc(C(F)(F)F)cc(C(F)(F)F)c1)N1CCC2(CCCN(Cc3ccncc3)C2)CC1,inactive
16,COc1ccc(C(=O)N(Cc2ccc(N(C)C)cc2)C2CCS(=O)(=O)C2)cc1 (stereo unspecified),inactive
17,Cc1ccccc1-c1nc(N(C)Cc2ccco2)c2ccccc2n1,inactive
18,Fc1ccc(-c2ccc(-c3nn4c(-c5ccco5)nnc4s3)o2)cc1,51 nM (active)
19,CC1(C)Cc2ccccc2-c2nc(CN3CCOCC3)[nH]c(=O)c21,inactive
20,COCCNc1ccnc(-c2cccc(NS(C)(=O)=O)c2)n1,inactive
21,COc1ccccc1NC(=O)C1=C(C)Nc2nnnn2C1c1cccc(Br)c1 (stereo unspecified),inactive
22,CSc1ccc(S(=O)(=O)NCc2ccc(Cl)cc2)cc1,inactive
